Measurements reported in the supplement of paper PMC9135407.
Several values for one entry are separate records, joined by “and”; a condition that tells them apart may be missing. Equal entries are not always repeated. Structures can show the parent of a compound that is named as a salt. The whole screen tested about 5,800 compounds, of which about 620 (11%) showed activity. The sample as a whole holds a higher share of actives than the screen did. Unmarked numbers belong to inactive results.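 The calls were made as follows: active = score above a cut-off or among the top three wells of a plate; in these data no inactive exceeds 0.85.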

Tested on: primary human hepatic stellate cells (donor 1)
Assay: scaled lipid accumulation score (0 = DMSO-like, 1 = nortriptyline-like); higher = stronger HSC inactivation (lipid re-accumulation), active = hit call of the paper
Conditions: 48 h
[1] = library stock concentration: 1 mM
[2] = library stock concentration: 10 mM
[3] = library stock concentration: 3.33 mM
[4] = library stock concentration: 400 uM
[5] = library stock concentration: 2 mM

Compound: CCCCCCCCCC(=O)OCC(CO)OC(=O)CCCCCCCCC (stereo not drawn) [1,2-Didecanoyl-sn-glycerol]
- scaled lipid accumulation score [1]: ≤ 0

Compound: CCCCCCCCCC(=O)OCC(CO)OC(=O)CCCCCCCCC (stereo not drawn) [1,2-Didecanoyl-glycerol (10:0)]
- scaled lipid accumulation score [1]: ≤ -0.021

Compound: CCCCCC(O)C=CC1CC2CC(C1CC=CCCCC(=O)O)C2(C)C [15(R)-Pinane Thromboxane A2]
- scaled lipid accumulation score [1]: ≤ 0

Compound: Cc1onc(-c2ccccc2)c1-c1ccc(S(N)(=O)=O)cc1
- scaled lipid accumulation score [2]: ≤ 0

Compound: Cc1onc(-c2ccccc2)c1-c1ccc(S(N)(=O)=O)cc1 [Valdecoxib]
- scaled lipid accumulation score [3]: ≤ 0
- scaled lipid accumulation score [2]: 0.226 and 0.088

Compound: CCCCCCCCCCCCCCCC(=O)OC [Palmitic Acid methyl ester]
- scaled lipid accumulation score [1]: 0.031

Compound: O=P(O)(O)OC1C(O)C(OP(=O)(O)O)C(O)C(OP(=O)(O)O)C1O [D-myo-Inositol-1,3,5-triphosphate (sodium salt)]
- scaled lipid accumulation score [1]: 0.025

Compound: O=C(O)Cc1sc(-c2ccccc2)nc1-c1ccc(Cl)cc1 [Fentiazac]
- scaled lipid accumulation score (library stock concentration: 6.1 mM): 0.006

Compound: CCCCC[C@H](O)/C=C/[C@H]1CCC(=O)[C@@H]1CCCCCCC(=O)O [11-deoxy Prostaglandin E1]
- scaled lipid accumulation score [1]: 0.015

Compound: CC(C)=CCC[C@](C)(O)C1CC=C(C)CC1 (stereo partly drawn) [Bisabolol]
- scaled lipid accumulation score [2]: 0.049

Compound: Cl.Cl.NC1(c2ccc(-c3nc4ccn5c(=O)[nH]nc5c4cc3-c3ccccc3)cc2)CCC1 [listing 1 of 2 here]
- scaled lipid accumulation score [4]: 1.07 (active)
- scaled lipid accumulation score [5]: 1.23 (active)

Compound: Cl.Cl.NC1(c2ccc(-c3nc4ccn5c(=O)[nH]nc5c4cc3-c3ccccc3)cc2)CCC1 [listing 2 of 2 here]
- scaled lipid accumulation score [3]: 1.35 (active)
- scaled lipid accumulation score [2]: 1.02 (active)

Compound: O=C1C(=Cc2ccc(O)cc2)C2=Nc3ccccc3C2=C1C1=C2C(=Nc3ccccc32)C(=Cc2ccc(O)cc2)C1=O [Scytonemin, Lyngbya sp.]
- scaled lipid accumulation score [3]: ≤ 0

Compound: COc1ccc2cc(C(C)C(=O)O)ccc2c1 (stereo not drawn) [Naproxen(+)]
- scaled lipid accumulation score (library stock concentration: 8.7 mM): 0.014
- scaled lipid accumulation score [2]: ≤ 0

Compound: CCCCCC(=O)CC[C@@H]1[C@@H](C/C=C\CCCC(=O)OC(C)C)[C@@H](O)C[C@H]1O
- scaled lipid accumulation score [1]: ≤ 0

Compound: Nc1nc2[nH]c(=O)[nH]c2c(=O)[nH]1 [8-hydroxy Guanine (hydrochloride)]
- scaled lipid accumulation score [1]: ≤ 0

Compound: CCCCC1C(=O)CCC2C(CCCCCCC(=O)O)C(=O)CC12 (stereo not drawn) [Bicyclo Prostaglandin E1]
- scaled lipid accumulation score [1]: ≤ 0

Compound: CCCCCCCCCCCC(=O)NC[C@]1(C)CCC[C@]2(C)c3ccc(C(C)C)cc3CCC12 (stereo partly drawn) [Lauric Acid Leelamide]
- scaled lipid accumulation score [1]: 0.012

Compound: CC(C)c1ccc2c(c1)CC[C@H]1[C@](C)(CN)CCC[C@]21C.Cl [Leelamine (hydrochloride)]
- scaled lipid accumulation score [1]: 0.297 (active)

Compound: CC(C)c1ccc2c(c1)CC[C@H]1[C@](C)(CN)CCC[C@]21C [Lylamine hydrochloride]
- scaled lipid accumulation score [2]: 0.527

Compound: CN(C)C(=O)c1ccc(S(=O)(=O)c2ccc(NC(=O)C(C)(O)C(F)(F)F)c(Cl)c2)cc1 (stereo not drawn)
- scaled lipid accumulation score [3]: ≤ -0.009
- scaled lipid accumulation score [2]: ≤ 0

Compound: CCCC/C=C/C=C/C=C\CCCCCCCC(=O)O [9(Z),11(E),13(E)-Octadecatrienoic Acid]
- scaled lipid accumulation score [1]: ≤ 0

Compound: O=C1Nc2ccc(-c3cccnc3)cc2/C1=C/c1ccc[nH]1 [JAK3 Inhibitor VI]
- scaled lipid accumulation score [3]: ≤ 0

Compound: Cc1ccc(NC(=O)Nc2cc(C(F)(F)F)ccc2F)cc1Nc1ccc2c(c1)NC(=O)/C2=C\c1ccc[nH]1
- scaled lipid accumulation score (library stock concentration: 80 uM): 0.038
- scaled lipid accumulation score [4]: 0.353

Compound: Cc1ccc(NC(=O)Nc2cc(C(F)(F)F)ccc2F)cc1Nc1ccc2c(c1)NC(=O)C2=Cc1ccc[nH]1
- scaled lipid accumulation score [5]: 1.14 (active)
- scaled lipid accumulation score [2]: 1.61 (active)

Compound: CCCCc1c(-c2ccc(OC)cc2)[nH]c2nccnc12 [Aloisine, RP106]
- scaled lipid accumulation score [3]: 0.036

Compound: N#C/C(=C(/N)Sc1ccccc1N)c1cccc(C(O)c2ccncc2)c1 (stereo not drawn) [MEK Inhibitor I]
- scaled lipid accumulation score [3]: ≤ 0

Compound: CN1CCN(CCCN2c3ccccc3Sc3ccc(Cl)cc32)CC1 [Prochlorperazine edisylate]
- scaled lipid accumulation score (library stock concentration: 3.5 mM): 0.713
- scaled lipid accumulation score [2]: 0.523

Compound: NC(=O)N1c2ccccc2C=Cc2ccccc21
- scaled lipid accumulation score [2]: ≤ 0

Compound: NC(=O)N1c2ccccc2C=Cc2ccccc21 [Carbamazepine]
- scaled lipid accumulation score: ≤ 0
- scaled lipid accumulation score [3]: 0.025
- scaled lipid accumulation score [2]: ≤ 0 and 0.28

Compound: Cl.Cl.OCCN1CCN(CCCN2c3ccccc3C=Cc3ccccc32)CC1 [Opipramol dihydrochloride]
- scaled lipid accumulation score [2]: 0.885 (active)

Compound: OCCN1CCN(CCCN2c3ccccc3Sc3ccc(Cl)cc32)CC1 [Perphenazine] [listing 1 of 2 here]
- scaled lipid accumulation score: 0.75
- scaled lipid accumulation score (library stock concentration: 5 mM): 0.605
- scaled lipid accumulation score [2]: 0.329

Compound: OCCN1CCN(CCCN2c3ccccc3Sc3ccc(Cl)cc32)CC1
- scaled lipid accumulation score [2]: 0.962 (active)

Compound: CN1CCN(CCCN2c3ccccc3Sc3ccc(Cl)cc32)CC1 [Prochlorperazine dimaleate]
- scaled lipid accumulation score: 0.696
- scaled lipid accumulation score [2]: 0.815

Compound: OCCN1CCN(CCCN2c3ccccc3Sc3ccc(Cl)cc32)CC1 [Perphenazine] [listing 2 of 2 here]
- scaled lipid accumulation score [2]: 0.916 (active)

Compound: CCCCC[C@](C)(O)/C=C/[C@H]1C(=O)C[C@H](O)[C@@H]1C/C=C\CCCC(=O)O [15(S)-15-methyl Prostaglandin D2]
- scaled lipid accumulation score [1]: ≤ 0

Compound: COC1CCC(C(=O)c2ccc3nc4c(cc3c2)CCCO4)CC1 (stereo not drawn)
- scaled lipid accumulation score [2]: ≤ -0.001

Compound: NCC(O)c1ccc(O)c(O)c1 (stereo not drawn)
- scaled lipid accumulation score [2]: ≤ 0

Compound: COC(=O)/C=C/c1cccc(N(Cc2ccc(-c3ccc(N(C)C)cc3)cc2)C(=O)C2CCCCC2)c1 [Fexaramine]
- scaled lipid accumulation score [2]: 0.006

Compound: CC(NC(=O)Cc1cc(F)cc(F)c1)C(=O)NC1C(=O)N(C)c2ccccc2-c2ccccc21 (stereo not drawn)
- scaled lipid accumulation score [3]: ≤ 0
- scaled lipid accumulation score [2]: 0.235

Compound: N[C@@H](Cc1ccc(O)c(I)c1)C(=O)O [3-Iodo-L-tyrosine]
- scaled lipid accumulation score [2]: ≤ -0.055

Compound: CCOC(=O)c1ccnc(C(=O)OCC)c1
- scaled lipid accumulation score [1]: ≤ 0

Compound: CC/C=C\C/C=C\C/C=C\CCCCCCCCCC(=O)O [Eicosatrienoic acid (20:3 n-3)]
- scaled lipid accumulation score [1]: 0.075

Compound: Nc1nnc(Sc2ncc([N+](=O)[O-])s2)s1
- scaled lipid accumulation score [2]: 0.438

Compound: O=c1[nH]nc(Sc2ncc([N+](=O)[O-])s2)n1-c1ccc2c(c1)OCCO2
- scaled lipid accumulation score [2]: 1.25 (active)

Compound: O=C1NCCN1c1ncc([N+](=O)[O-])s1 [Niridazole]
- scaled lipid accumulation score: ≤ 0

Compound: CCCCC[C@H](O)/C=C/[C@@H]1[C@@H](CCCCCCCO)[C@@H](O)C[C@H]1O [Prostaglandin F1.alpha. Alcohol]
- scaled lipid accumulation score [1]: ≤ 0

Compound: CCCCC(=O)Oc1ccccc1C(=O)O [Valeroyl Salicylate]
- scaled lipid accumulation score [1]: ≤ 0

Compound: CC[C@H](CO)Nc1nc(NCc2ccc(-c3ccccn3)cc2)c2ncn(C(C)C)c2n1 [CR8, (R)-Isomer]
- scaled lipid accumulation score [3]: ≤ 0

Compound: CCOC(=O)c1ncc2[nH]c3cccc(OC(C)C)c3c2c1C
- scaled lipid accumulation score [2]: 0.014

Compound: Cc1nc(N=Nc2cc(S(=O)(=O)O)c3cc([N+](=O)[O-])cc(S(=O)(=O)O)c3c2)c(COP(=O)(O)O)c(C=O)c1O [PPNDS tetrasodium]
- scaled lipid accumulation score [2]: 0.229

Compound: COCCNC(=O)COc1ccc(OCCNC[C@H](O)COc2ccccc2)cc1 [ZD 7114 hydrochloride]
- scaled lipid accumulation score [2]: 0.134

Compound: N#Cc1ccccc1OCC(O)CNCCNC(=O)Nc1ccccc1 (stereo not drawn)
- scaled lipid accumulation score [2]: 0.135

Compound: CCCNCC(O)COc1ccccc1C(=O)CCc1ccccc1 (stereo not drawn) [Propafenone hydrochloride]
- scaled lipid accumulation score: 0.742
- scaled lipid accumulation score (library stock concentration: 5.3 mM): 0.429
- scaled lipid accumulation score [2]: 0.365

Compound: CCCNCC(O)COc1ccccc1C(=O)CCc1ccccc1 (stereo not drawn) [Propafenone HCl]
- scaled lipid accumulation score [3]: 0.241
- scaled lipid accumulation score [2]: 0.684

Compound: CCCNCC(O)COc1ccccc1C(=O)CCc1ccccc1.Cl (stereo not drawn) [Propafenone hydrochloride]
- scaled lipid accumulation score [2]: 0.887 (active)

Compound: CCCNCC(O)COc1ccccc1C(=O)CCc1ccccc1 (stereo not drawn) [Propafenone]
- scaled lipid accumulation score (library stock concentration: 5.9 mM): 0.566

Compound: CCCNCC(O)COc1ccccc1C(=O)CCc1ccccc1 (stereo not drawn) [Rythmol]
- scaled lipid accumulation score [2]: 0.811

Compound: O=C(O)COc1ccc(OCCNC[C@H](O)COc2ccccc2)cc1 [ICI 215,001 hydrochloride]
- scaled lipid accumulation score [2]: 0.013

Compound: CC(C)ON(CC(=O)NO)S(=O)(=O)c1ccc(-c2ccccc2)cc1
- scaled lipid accumulation score [1]: ≤ 0

Compound: O=C1NN(C(=O)Nc2ccc(Br)cc2)[C@@H](c2ccccc2)[C@@H]1c1ccccc1
- scaled lipid accumulation score [2]: 0.026

Compound: COc1cccc(-c2cc(F)ccc2[C@H]2Cc3nc(N)nc(C)c3C(=O)N2)n1
- scaled lipid accumulation score [2]: 0.937 (active)

Compound: COc1cccc(-c2cc(F)ccc2C2Cc3nc(N)nc(C)c3C(=O)N2)n1 (stereo not drawn)
- scaled lipid accumulation score [3]: 0.806

Compound: COc1ccc(-c2cc3c(C)nc(N)nc3n([C@H]3CC[C@H](OCCO)CC3)c2=O)cn1
- scaled lipid accumulation score [3]: ≤ 0
- scaled lipid accumulation score [2]: 0.45

Compound: Cc1ccsc1C(=CCCN1CCC[C@@H](C(=O)O)C1)c1sccc1C
- scaled lipid accumulation score [2]: ≤ 0

Compound: O=C1N[C@@H]2[C@@H](O)[C@@H](O)[C@H](O)[C@@H](CO)N2C1=O [Kifunensine]
- scaled lipid accumulation score [1]: 0.034

Compound: CC(CCCCC(=O)Nc1ccc(C(F)(F)F)cc1)NCCc1cnc[nH]1 (stereo not drawn) [HTMT dimaleate]
- scaled lipid accumulation score [2]: 0.519

Compound: NC(=O)CCCSc1nc(N)nc(-c2c(Cl)cc3c4c(cccc24)COC3)n1
- scaled lipid accumulation score [3]: 0.86 (active)
- scaled lipid accumulation score [2]: 0.886 (active)

Compound: O=P(O)(O)OC1[C@H](O)[C@H](O)C(O)[C@H](O)[C@H]1O (stereo partly drawn) [D-myo-Inositol-1-phosphate (sodium salt)]
- scaled lipid accumulation score [1]: 0.012
